Where “and” joins values, the source holds several entries; their conditions need not be identical. Identical values can stand only once. Inconclusive results are not listed. Calls of active or inactive are those of the source. Calls come from the whole dose curve; as a rule, active = well fitted inhibition curve with a large enough effect; inconclusive = small, poorly fitted or top-dose-only effect; inactive = flat fitted curve, though single readings scatter.
Assays:
[1] = qHTS profiling for inhibitors of Plasmodium falciparum proliferation (AID 504749); note: nearly all actives have a fitted effect of over 60% in size;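 for activity, negative = inhibition: 0% = DMSO vehicle and full inhibition = artemisinin control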; conditions: P. falciparum in erythrocytes, SYBR Green DNA, 72 h
How it was run: (§1)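 Readout was DNA-dye fluorescence from lysed cultures, ex 485/em 535 nm. Parasitized red cells had grown 72 h with compound; data scaled between 0.29 uM artemisinin and DMSO wells and corrected using vehicle-only plates.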

[2] = system: 3D7; assay: as above; conditions: P. falciparum in erythrocytes, SYBR Green DNA, 72 h; series mostly up to 28.7 µM
How it was run: as §1

[3] = system: 7G8; assay: as above; conditions: P. falciparum in erythrocytes, SYBR Green DNA, 72 h; series mostly up to 28.7 µM
How it was run: as §1

[4] = at 28.7 µM (top of the series), parasite line A
[5] = at 28.7 µM (top of the series), parasite line B
Potency is the fitted concentration of half-maximal effect.

Clc1ccc(Cl)cc1
inactive: activity, negative = inhibition [1, 4] 7.27% | Potency [2] | Potency [3]

C[CH2][Hg][S]c1ccccc1C(=O)O
active: Potency ([1]; parasite line A) 2.82 µM | Potency ([1]; parasite line B) 3.16 µM | Potency [2] 1.78 µM | Potency [3] 1.12 µM

CCOc1ccc2c3c1O[C@H]1[C@@H](O)C=C[C@H]4[C@@H](C2)N(C)CC[C@@]341
inactive: activity, negative = inhibition [1, 4] 0.925% | activity, negative = inhibition [1, 5] -4.11% | Potency [2] | Potency [3]

CC[N+](C)(CC)CCOC(=O)C(O)(c1ccccc1)c1ccccc1
inactive: activity, negative = inhibition [1, 4] 5.27% | activity, negative = inhibition [1, 5] 8.78% | Potency [2] | Potency [3]

C[C@@H](Cc1ccccc1)NCCC(c1ccccc1)c1ccccc1
active: Potency [3] 4.47 µM
inactive: activity, negative = inhibition ([1]; at 12.8 µM (top of the series), parasite line A) -17.6%

C[C@H]1CCC[C@H](O)CCCCCc2cc(O)cc(O)c2C(=O)O1
active: Potency [3] 12.6 µM
inactive: activity, negative = inhibition [1, 5] -17.3% | Potency [2]

CCC1C(C)=NN=C(c2ccc(OC)c(OC)c2)c2cc(OC)c(OC)cc21 (stereo not given)
inactive: activity, negative = inhibition [1, 4] 12.9% | activity, negative = inhibition [1, 5] 13.3% | Potency [2]
active: Potency [3] 14.1 µM

F/C(COc1ccc2c(c1)[nH]c1ccccc12)=C1/CN2CCC1CC2
active: Potency ([1]; parasite line B) 10 µM | Potency [3] 5.01 µM

[O]=[Cr](=[O])([OH])[O][Cr](=[O])(=[O])[OH]
inactive: activity, negative = inhibition [1, 4] -8.13% and -2.73% | activity, negative = inhibition [1, 5] -2.72% and -3.46% | Potency [2] | Potency [3]

CCC1(c2ccccc2)C(=O)NC(=O)NC1=O
inactive: activity, negative = inhibition [1, 4] 5.22% | activity, negative = inhibition [1, 5] 9.88% | Potency [2] | Potency [3]

O=c1c2ccccc2[se]n1-c1ccccc1
active: Potency [3] 8.91 µM

CC(Cc1ccccc1)NC=O (stereo not given)
inactive: activity, negative = inhibition [1, 4] 1.78% | activity, negative = inhibition [1, 5] 3.72% | Potency [2] | Potency [3]

O=C(OCCN1CCCCC1)C(O)(c1ccccc1)c1ccccc1
inactive: activity, negative = inhibition [1, 4] 8.26% | activity, negative = inhibition [1, 5] -1.95% | Potency [2] | Potency [3]

CN1c2ccccc2C(NCCCCCCC(=O)O)c2ccc(Cl)cc2S1(=O)=O (stereo not given)
inactive: activity, negative = inhibition [1, 4] 2.2% | activity, negative = inhibition [1, 5] -5.71% | Potency [2] | Potency [3]

S=C(S)N1CCNCC1
inactive: activity, negative = inhibition [1, 4] 5.54% | activity, negative = inhibition [1, 5] 4.75% | Potency [2] | Potency [3]

O=C(NCNC(=O)NC1C(=O)NC(=O)N1CO)NC1C(=O)NC(=O)N1CO (stereo not given)
inactive: activity, negative = inhibition [1, 4] 15.1% | activity, negative = inhibition [1, 5] 8.84% | Potency [2] | Potency [3]

CCCCCCCCCC(=O)O[C@H]1CC[C@H]2[C@@H]3CCC4=CC(=O)CC[C@]4(C)[C@H]3CC[C@]12C
inactive: activity, negative = inhibition [1, 4] 8.28% | activity, negative = inhibition [1, 5] -5.1% | Potency [3]

CNC(=O)Oc1ccccc1C(=O)Nc1ccccc1
active: Potency ([1]; parasite line B) 11.2 µM | Potency [3] 10 µM
inactive: Potency [2]

CN1CCCC(=C(c2cccs2)c2cccs2)C1
inactive: activity, negative = inhibition [1, 5] -19.2% | Potency [2]

Clc1ccccc1Cl
inactive: activity, negative = inhibition [1, 4] 6.5% | Potency [2] | Potency [3]

[N-]=[N+]=CC(=O)OCC(N)C(=O)O (stereo not given)
inactive: activity, negative = inhibition [1, 4] 3.54% | activity, negative = inhibition [1, 5] -4.07% | Potency [2] | Potency [3]

Cn1sc(Cl)cc1=O
inactive: activity, negative = inhibition [1, 4] 11.9% | activity, negative = inhibition [1, 5] 7.44% | Potency [2] | Potency [3]

O=CC=O
inactive: activity, negative = inhibition [1, 4] 6.37% | activity, negative = inhibition [1, 5] 0.163% | Potency [2] | Potency [3]

CCC(C)(S(=O)(=O)CC)S(=O)(=O)CC
inactive: activity, negative = inhibition [1, 4] 9.02% | activity, negative = inhibition [1, 5] 9.51% | Potency [2] | Potency [3]

CN1C2CCC1CC(OC(c1ccccc1)c1ccc(Cl)cc1)C2 (stereo not given)
active: Potency ([1]; parasite line A) 5.01 µM | Potency ([1]; parasite line B) 7.08 µM | Potency [2] 12.6 µM | Potency [3] 4.47 µM

CC(=O)OC1CN2CCC1CC2 (stereo not given)
inactive: activity, negative = inhibition [1, 4] -1.93% | activity, negative = inhibition [1, 5] 13.1% | Potency [2] | Potency [3]

CCNC(C)Cc1cccc(C(F)(F)F)c1 (stereo not given)
inactive: activity, negative = inhibition [1, 4] 6.39% | Potency [2] | Potency [3]

ClC=C(Cl)Cl
inactive: activity, negative = inhibition [1, 4] 6.3% | activity, negative = inhibition [1, 5] 0.959% | Potency [2] | Potency [3]

CCC1(CC)C(=O)NC(=O)N(C)C1=O
inactive: activity, negative = inhibition [1, 4] 7.69% | activity, negative = inhibition [1, 5] -5% | Potency [2] | Potency [3]

c1ccc(C2(N3CCCC3)CCCCC2)cc1
active: Potency ([1]; parasite line A) 12.6 µM | Potency [2] 12.6 µM | Potency [3] 11.2 µM

CN1[C@@H]2CC[C@H]1CC(OC1c3ccccc3CCc3ccccc31)C2 (stereo not given in full)
active: Potency ([1]; parasite line A) 3.98 µM | Potency [3] 3.98 µM
inactive: Potency [2]

S=C=S
inactive: activity, negative = inhibition [1, 4] 2.86% | activity, negative = inhibition [1, 5] 20.2% | Potency [2] | Potency [3]

CNC1(c2ccccc2Cl)CCCCC1=O (stereo not given)
inactive: activity, negative = inhibition [1, 4] 12.4% | Potency [2] | Potency [3]

C[N+]1(C)CCCCC1COC(=O)C(O)(c1ccccc1)c1ccccc1 (stereo not given)
inactive: activity, negative = inhibition [1, 4] -21.5% | activity, negative = inhibition [1, 5] -9.17% | Potency [2] | Potency [3]

CCCN1CCCC2Cc3[nH]ncc3CC21 (stereo not given)
inactive: activity, negative = inhibition [1, 4] 7.25% | activity, negative = inhibition [1, 5] 13.9% | Potency [2] | Potency [3]

COC([CH2][Hg])CNC(=O)c1ccccc1OCC(=O)O (stereo not given)
inactive: activity, negative = inhibition [1, 4] 6.16% | activity, negative = inhibition [1, 5] 2.49% | Potency [2] | Potency [3]

O=c1[nH]c(=O)n(Cl)c(=O)n1Cl
inactive: activity, negative = inhibition [1, 4] -5.08% | activity, negative = inhibition [1, 5] 11.2% | Potency [2] | Potency [3]
